# Screening data as filed in PubChem.
# TEAD-YAP inh: TEAD-YAP interaction inhibition. HEK-TIYL cells, TEAD-Gal4/YAP UAS-luciferase luminescence. inhibition, % at 9.12 µM. 1.4% of 640,000 active; in the data active means inhibition above about 32%;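 further: 0% = median of test compound wells and 100% = reference inhibitor wells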
# MITF inh: blocks human microphthalmia-associated transcription factor; O75030; AlphaScreen MITF homodimerization, bead proximity signal; inhibition, % at 2.6 µM; 0.91% of 650,000 active; AID 1259374; in the data active means inhibition above about 50%;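 further: 0% = vehicle wells with protein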
# FBW7 activator: activators of human E3 ligase FBW7; 0.13% of 650,000 active; AlphaScreen FBW7–phospho-cyclin E peptide binding, activator screen; normalized activity (activation), % at 26.1 µM; in the data active means normalized activity above about 1.9%;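 further: purified mutant Fbw7 with reduced substrate affinity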
# GPR151 ag: activates the human receptor GPR151; 1% of 650,000 active; AID 1508602; PathHunter beta-arrestin GPR151 cells, luminescence; Q8TDV0; activation, % at 11.2 µM; in the data active means activation above about 4.9%;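 further: 0% = median of compound wells and 100% = cells with positive control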
# Target sequence (Q8TDV0 whole entry, looked up): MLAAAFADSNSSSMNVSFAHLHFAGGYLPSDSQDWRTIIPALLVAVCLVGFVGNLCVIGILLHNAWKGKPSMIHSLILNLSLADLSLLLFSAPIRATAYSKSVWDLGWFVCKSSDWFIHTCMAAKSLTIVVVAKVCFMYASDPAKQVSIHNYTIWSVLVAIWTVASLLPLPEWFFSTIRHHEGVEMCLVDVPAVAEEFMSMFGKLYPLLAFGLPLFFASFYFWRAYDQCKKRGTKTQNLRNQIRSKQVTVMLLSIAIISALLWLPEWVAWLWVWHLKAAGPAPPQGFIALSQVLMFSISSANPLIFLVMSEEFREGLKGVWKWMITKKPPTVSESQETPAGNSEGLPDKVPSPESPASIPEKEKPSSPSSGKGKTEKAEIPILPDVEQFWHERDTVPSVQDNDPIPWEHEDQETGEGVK
# GPR151 confirm: confirmation of human GPR151 activators | shares compounds with GPR151 ag | GPR151 PathHunter beta-arrestin cells, luminescence, 90 min; % of EA-reagent control over plate median | activation, % at 11.2 µM | 6,700 tested, under 10 active;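 active means mean percent activation across replicates above the confirmation screen cutoff of 4.91%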
# GPR119 counter: counter-screen for GPR151 activators: effect on human GPR119; shares compounds with GPR151 ag; GPR119 PathHunter beta-arrestin cells, luminescence, 90 min; 0 = compound-well median, 100 = enzyme-acceptor control; activation, % at 11.2 µM; 0.3% of 6,700 active; AID 1508611;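 active means mean percent activation in the counterscreen above 29.09%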;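 further: counterscreen on off-target GPR119 to flag nonselective hits from the GPR151 activator screen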
# * = called active by the depositor; · = no result given; ! = not active in a repeat. Compounds with a hit are over-represented: about 3.5% of the library has one in this group of screens.
SMILES,TEAD-YAP inh,MITF inh,FBW7 activator,GPR151 ag,GPR151 confirm,GPR119 counter
CC(=O)Oc1cccc(C(=O)Nc2cc(C)ccc2O)c1,-34,14,0,-5,·,·
CCOc1cc(/C=C/c2[nH]c(=O)[nH]c(=O)c2[N+](=O)[O-])ccc1O,1,3,0,6.5*,0,-5
COc1ccccc1-c1nnc(C2CCN(S(=O)(=O)Cc3ccccc3)CC2)o1,-9,9,0,0,·,·
CC(=O)N1CCC(Oc2ccc(C(=O)NCCc3ccccc3)cc2)CC1,-15,-16,0,3,·,·
O=C(CCCNC(=O)c1cccnc1)NCc1ccccc1,-5,11,0,-1,·,·
COc1cc2c(cc1OC)C1C(C(=O)NCc3cccs3)c3ccccc3C(=O)N1CC2 (stereo not given),-1,7,0,-1,·,·
CC(=O)NC(Nc1nnc(-c2ccccc2)s1)C(Cl)(Cl)Cl (stereo not given),22,-6,0,3,·,·
C#Cc1cccc(N2C(=O)c3cc4ccccc4c(-c4ccccc4)c3C2=O)c1,7,7,0,5.4*,1,-5
Clc1cccc2nnc(-c3ccc(Br)cc3)n12,2,22,0,1,·,·
COc1ccccc1NC(=O)NNC(=O)CN(C)S(=O)(=O)c1ccc(C)cc1,8,4,0,5.3*,0,4
COc1ccc(S(=O)(=O)NCC2CCC(C(=O)N3CCc4ccccc43)CC2)cc1 (stereo not given),1,-11,0,1,·,·
COc1cccc(C(Nc2cc(C)ccn2)c2ccc3cccnc3c2O)c1 (stereo not given),80*,32,0,5.1*,0,0
CCC(C)C(=O)N1CCC(n2nccc2NC(=O)Nc2cccc(F)c2)CC1 (stereo not given),-24,13,0,6.6*,0,-10
CCn1c(COc2cccc(C)c2)nnc1SCC(=O)Nc1cccc(C(=O)O)c1,0,4,0,6.3*,0,3
CCOc1ccc(S(=O)(=O)N2CCN(C)CC2)cc1-c1nc2c(C(C)(C)C)nn(C)c2c(=O)[nH]1,4,-6,0,5.1*,0,9
O=c1c2cccc3c2c(nn1Cc1ccccc1Cl)-c1ccccc1-3,3,3,0,0,·,·
CCOc1cccc2cc(-c3csc(Nc4ccccc4C(F)(F)F)n3)c(=O)oc12,-5,10,0,8.1*,0,4
N#CC1=C(N)Oc2c(oc(CO)cc2=O)C1c1ccc(OCc2ccccc2)cc1 (stereo not given),2,-12,0,-1,·,·
CCC(Sc1nc2cc(OC)c(OC)cc2c(=O)n1CCc1ccc(Cl)cc1)C(=O)Nc1cccc(Cl)c1 (stereo not given),7,-7,0,0,·,·
CCN(CC)S(=O)(=O)c1ccc2c(c1)c(=O)c(C(=O)N(C)CCC#N)cn2C,-18,7,0,6.1*,0,-3
CCCOc1ccccc1C1NC(=O)NC(C)=C1C(=O)OCCc1ccccc1 (stereo not given),9,5,1,-1,·,·
CCOCCCNC(=O)c1cccc(Cl)c1,-49,6,0,2,·,·
CCOC(=O)CC1=CSC2=NC(C(F)(F)F)(C(F)(F)F)NC(=O)N12,7,5,0,5.6*,0,-2
O=C(Nc1ccc(Cl)cn1)c1ccc(Cl)cc1Cl,15,14,0,7.0*,0,-12
O=C(O)c1ccc(Cn2c(SCc3cc(=O)n4cc(Br)ccc4n3)nc3ccsc3c2=O)cc1,-18,5,0,7.3*,1,16
SMILES,TEAD-YAP inh,MITF inh,FBW7 activator,GPR151 ag,GPR151 confirm,GPR119 counter
CCCOc1ccccc1NC(=O)COc1ccc(C#N)cc1,5,5,0,12*,0,3
CN1CCC(CNS(=O)(=O)CCc2ccccc2)CC1,2,14,0,5.7*,-1,-10
COc1ccccc1Cc1noc(-c2cc(Cl)ccc2OC)n1,1,7,0,6.3*,0,-3
Cc1cc(C(=O)Cn2c(NCCO)nc3ccccc32)c(C)n1-c1ccccc1,-2,11,0,1,·,·
Cc1ccccc1N/C(N)=N/c1nc(C(F)(F)F)cc(=O)[nH]1,4,11,0,8.2*,1,8
NC(=O)c1ccc(-c2cccc(C(=O)NCCc3ccc(O)cc3)n2)cc1,18,47,0,5.4*,1,6
